Test results from the supplement of paper PMC6555819.

Assays:
Test in all cases: PBM binding z-score (relative to random genomic background probes); higher = stronger binding; sequences stand for … in GC…GCGATTGACAGCGTAGAATGAAGG
[1] = test system: FXR:RXRa (NR concentration 270 nM, RXRa partner concentration 90 nM)
How it was run: (§1)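 For binding z-scores, the reference was random background probes on custom Agilent 4×180K protein-binding microarrays. These arrays were incubated 1 h with ligand-free nuclear receptor dimers in PBS pH 7.4, 2% milk, 0.02% Triton X-100, 1 mM DTT, 0.2 mg/mL BSA and 0.4 mg/ml salmon testes DNA. Fluorescence was scanned after antibody detection of each partner (one per run) and regression-normalized.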

[2] = test system: LXRa:RXRa (NR concentration 270 nM, RXRa partner concentration 90 nM)
How it was run: as §1

[3] = test system: LXRa homodimer (NR concentration 270 nM)
How it was run: as §1

[4] = test system: LXRb:RXRa (NR concentration 270 nM, RXRa partner concentration 90 nM)
How it was run: as §1

[5] = test system: LXRb homodimer (NR concentration 270 nM)
How it was run: as §1

[6] = test system: PPARa:RXRa (NR concentration 270 nM, RXRa partner concentration 90 nM)
How it was run: as §1

[7] = test system: PPARg:RXRa (NR concentration 180 nM, RXRa partner concentration 90 nM)
How it was run: as §1

[8] = test system: PPARg:RXRa 270nM:90nM, anti-RXR (NR concentration 270 nM, RXRa partner concentration 90 nM)
How it was run: as §1

[9] = test system: PPARg:RXRa 30nM:10nM, anti-RXR (NR concentration 30 nM, RXRa partner concentration 10 nM)
How it was run: as §1

[10] = test system: PPARg:RXRa 90nM:30nM, anti-RXR (NR concentration 90 nM, RXRa partner concentration 30 nM)
How it was run: as §1

[11] = test system: PPARg:RXRa DBDmut IVT, anti-RXR (DBD mutation: RXRa K156A/R161A, NR concentration 270 nM, RXRa partner concentration 90 nM)
How it was run: as §1

[12] = test system: PPARg:RXRa IVT, anti-PPARg (NR concentration 270 nM, RXRa partner concentration 90 nM)
How it was run: as §1

[13] = test system: PPARg DBDmut:RXRa IVT, anti-PPARg (DBD mutation: PPARg1 K132A/R137A, NR concentration 270 nM, RXRa partner concentration 90 nM)
How it was run: as §1

[14] = test system: PPARg DBDmut IVT, anti-PPARg (DBD mutation: PPARg1 K132A/R137A, NR concentration 270 nM)
How it was run: as §1

[15] = test system: PPARg homodimer (NR concentration 180 nM)
How it was run: as §1

[16] = test system: PXR:RXRa (NR concentration 270 nM, RXRa partner concentration 90 nM)
How it was run: as §1

[17] = test system: PXR homodimer (NR concentration 270 nM)
How it was run: as §1

[18] = test system: RARa:RXR (NR concentration 270 nM, RXRa partner concentration 90 nM)
How it was run: as §1

[19] = test system: RARa homodimer (NR concentration 270 nM)
How it was run: as §1

[20] = test system: RARb:RXRa (NR concentration 270 nM, RXRa partner concentration 90 nM)
How it was run: as §1

Row | Sequence | PBM binding z-score [1] | PBM binding z-score [2] | PBM binding z-score [3] | PBM binding z-score [4] | PBM binding z-score [5] | PBM binding z-score [6] | PBM binding z-score [7] | PBM binding z-score [8] | PBM binding z-score [9] | PBM binding z-score [10] | PBM binding z-score [11] | PBM binding z-score [12] | PBM binding z-score [13] | PBM binding z-score [14] | PBM binding z-score [15] | PBM binding z-score [16] | PBM binding z-score [17] | PBM binding z-score [18] | PBM binding z-score [19] | PBM binding z-score [20]
1 | TCTATTAGTTGATTAGGGTAACCGAAACAGCGGA | 0.555 | 0.884 | 0.302 | 1.09 | 0.799 | 1.01 | 0.052 | 1.86 | 3.73 | 2.87 | 2.12 | 1.19 | 1.29 | 1.26 | 0.518 | 0.646 | 0.346 | 0.855 | 1.41 | 0.609
2 | CGTCCAAGGTCAGAGAGGTCGGTGAATGCCGAGT | 4.71 | 3.52 | 0.408 | 2.4 | -0.461 | 3.87 | 2 | 2.92 | 0.323 | 1.8 | 2.42 | 2.66 | -0.525 | -1.08 | 0.814 | 3.88 | 5.12 | 2.96 | -0.301 | 4.51
3 | CATACAGGCTCAGCTAGGCCAGAGTAGGGACGGC | -0.48 | -0.677 | -0.674 | -1.16 | -0.846 | -0.795 | 0.181 | -0.549 | -0.529 | -0.694 | -0.65 | -0.492 | 0.0955 | -0.224 | 0.112 | -0.899 | -0.356 | -0.727 | -0.19 | -0.283
4 | ATCTCTTGGTAAGACTCAGTTCAGTGAAGAACGC | 0.584 | 0.976 | 0.839 | 0.676 | 1.08 | 0.0896 | -0.159 | 0.141 | 0.448 | 0.216 | 0.682 | 0.216 | 1.42 | 1.19 | 1.11 | 1.12 | 2.04 | 0.274 | 1.84 | 0.518
5 | ATATGTAGGTTAGCTGGGGGCATTCAGACTAGGC | 0.978 | 3.73 | 0.963 | 4.51 | 9.63 | 4.09 | 4.83 | 4.61 | 2.3 | 3.72 | 6.79 | 6.14 | 4.18 | 5.68 | 1.96 | 4.39 | 1.88 | 2.5 | 1.27 | 2.25
6 | CCAGACAGGTGAAAGGTTACTCAGTCTGGTACGC | 2.37 | 2.59 | 0.167 | 2.26 | -0.0595 | 4.67 | 7.6 | 7.17 | 5.84 | 7.77 | 1.76 | 3.47 | -0.162 | 0.368 | 1.65 | 2.74 | 0.256 | 4.24 | 0.58 | 2.22
7 | CCTCGGAAGACAGAAGGTCAGAGCTGTCCGCTTT | 0.995 | 1.6 | 0.422 | 1.25 | -0.462 | 1.69 | -0.302 | 0.238 | -0.803 | -0.38 | -0.276 | -0.376 | -1.12 | -1.96 | 1.82 | 1.38 | -0.0252 | 1.89 | 0.512 | 2.33
8 | TCTATTAGGTGATTAGGGCAACCGAAACAGCGGA | 0.654 | 0.587 | 0.0646 | 0.425 | 0.526 | 1.86 | 2.13 | 2.98 | 3.56 | 2.97 | 4.87 | 4.81 | 2.12 | 1.04 | 0.876 | 0.422 | 0.211 | 0.593 | 0.993 | 1.37
9 | GCAGATAGGTGAAACGCAGGTAACTCAGGGTGGC | -0.146 | 0.0468 | -0.529 | -0.0922 | -1.28 | 1.27 | 0.838 | 0.277 | -0.496 | 0.174 | 3.27 | 1.58 | 0.0261 | -0.672 | -0.419 | -0.335 | -0.798 | 0.347 | -0.582 | 0.748
10 | ATCGAAAGGTCGACGTGGTGAGTATACACCGTTT | 4.21 | 3.3 | 0.0877 | 2.49 | 0.332 | 4.08 | 2.08 | 2.66 | 1.01 | 1.77 | 0.406 | 1.46 | 0.651 | 0.527 | 1.02 | 2.18 | 0.102 | 3.07 | 0.487 | 3.66
11 | CGTCCAAGGTCAATCCTAGGTCAGTGAAAGCATT | 7.14 | 5.85 | 3.44 | 4.8 | 1.43 | 5.47 | 4.38 | 4.75 | 1.43 | 3.63 | 3.45 | 4.04 | 0.153 | 0.742 | 6.19 | 5.13 | 0.983 | 6.44 | 1.8 | 5.33
12 | TCTTGTAGATCAGCAGTTTAAGAAAGCTGGCCAA | 0.068 | -0.0226 | -0.271 | 0.182 | -0.0391 | 0.33 | -0.762 | 1.27 | 2.68 | 2.09 | 1.44 | 0.0506 | 0.167 | 0.0418 | -0.0273 | 0.249 | -0.18 | 0.328 | 0.193 | -0.0976
13 | ACTAGTTGGTCAGCTGAGTTCACACACAATTCGG | 1.06 | 1.59 | 1.72 | 1.59 | 0.275 | 1.65 | 0.747 | 0.792 | 0.098 | 0.251 | 1.2 | 1.32 | 0.662 | 0.707 | 0.775 | 5.66 | 6.87 | 2.32 | 0.2 | 2
